# Laboratory results from PubChem BioAssay AID463173 (ICCB-Longwood Screening Facility, Harvard Medical School, 2010).
# In all, about 52,000 compounds went through this assay and about 4,300 (8.3%) were called active. No stated cut-off is given here; in the data, active means survival mostly below about 52% (no sharp cut-off); inactive means mostly above about 56%. For the sample, actives were picked, then their nearest neighbours and some compounds at random.
# System: DeltatarO mutant
# Experiment: growth inhibition of S. aureus wild type versus tarO mutant, primary screen, teichoic acid synthesis inhibitors, RN4220, OD600 (AID 463173)
# Conditions: OD600, 18 h, hits give low values, screened at 18.75 µg/mL (by protocol)
row,SMILES,survival
1,CCOC(=O)c1cnc2ccc(C(=O)OC)cc2c1Nc1ccc(OCc2ccccc2Cl)cc1,151% (inactive)
2,Cn1nc(-c2ccccc2F)c2cc(C(=O)NCc3cccc(Cl)c3)sc21,41% (active)
3,CCOC(=O)c1c(S(=O)(=O)N2CCCC(C(=O)Nc3cccc(C#N)c3)C2)c(C)n(C)c1C (stereo unspecified),67% (inactive)
4,Cc1cccc(N(C)S(=O)(=O)c2ccc3c(c2)NC(=O)CC(=O)N3)c1,86% (inactive)
5,COc1cc(C(=O)NC(c2ccc(Cl)cc2)c2cc(Cl)c3cccnc3c2O)cc(OC)c1OC (stereo unspecified),85% (inactive)
6,Cc1ccc(N(C)C(=O)CC(C)S(=O)(=O)c2ccc3c(c2)NC(=O)CO3)cc1 (stereo unspecified),120% (inactive)
7,COc1ccc(CNC(=O)c2ccc3nc(CCc4ccccc4)oc3c2)cc1OC,79% (inactive)
8,CCOC(=O)c1cc(C)n(CC2CCC(C(=O)Nc3ccc(C)c(F)c3)CC2)c1C (stereo unspecified),64% (inactive)
9,CCCNS(=O)(=O)c1ccc2[nH]c(=O)[nH]c2c1,96% (inactive)
10,COc1ccc(NC(=O)CC2C(=O)N(c3cccc(C)c3)C(=O)N2C2CCCCC2)cc1 (stereo unspecified),69% (inactive)
11,COc1cccc(CNC(=O)C2(c3cccs3)CCOCC2)c1,92% (inactive)
12,COc1ccccc1NC(=O)c1sc2nc(-c3cc4ccccc4oc3=O)[nH]c(=O)c2c1C,106% (inactive)
13,Cc1ccc(NC(=O)CSc2ccc(-c3cccs3)nn2)cc1Cl,111% (inactive)
14,CCC(C)OC(=O)/C(C#N)=C\c1ccc(-c2ccccc2Cl)o1 (stereo unspecified),58% (active)
15,COc1cc(C(=O)NCCSc2c(-c3ccccc3)[nH]c3ccccc23)cc(OC)c1OC,68% (inactive)
16,CCCNC(=O)c1ccc(-n2c(-c3ccccc3)cc3c2CCCCC3)cc1,103% (inactive)
17,Cc1ccc(C2=Nc3ccccc3N(CC(=O)NCc3ccc(F)cc3)C(=O)C2)cc1C,90% (inactive)
18,Cc1ccccc1CNC(=O)c1ccc(Cn2c(SCc3cccc(F)c3)nc3cccnc32)cc1,89% (inactive)
19,CCS(=O)(=O)N1CCCC(c2nc3c(nnn3Cc3ccc(C)cc3)c(=O)[nH]2)C1 (stereo unspecified),88% (inactive)
20,CCOC(=O)c1[nH]c2c(c1Cc1ccccc1)C(=O)CC(c1ccccc1)C2 (stereo unspecified),64% (inactive)
21,Cc1cccc(NC(=O)Cn2nnc(C(=O)Nc3ccccc3Br)c2N)c1C,8% (active)
22,Cc1ccccc1NC(=O)c1c(NC(=O)C(C)Oc2cccc(Cl)c2)sc2c1CCCC2 (stereo unspecified),40% (active)

row,SMILES,survival
1,Cc1cc2oc(C(=O)Nc3ccc(S(=O)(=O)N4CCCCCC4)cc3)cc(=O)c2cc1C,42% (active)
2,CC1=C(C(=O)Nc2ccc(C)cc2C)C(c2ccccc2)n2ncc(C(=O)Nc3ccccc3)c2N1 (stereo unspecified),58% (inactive)
3,Cc1ccc(N2CC(NC(=O)CCc3ccccc3)CC2=O)cc1C (stereo unspecified),101% (inactive)
4,CCCc1c(C)c2ccc(O)c(CN3CCN(c4ccc(F)cc4)CC3)c2oc1=O,52% (inactive)
5,N#Cc1cc2c(ccc3ccccc32)oc1=O,71% (inactive)
6,Cc1ccc(NS(=O)(=O)c2ccc3[nH]c4c(c3c2)CCCCCC4)cc1Cl,72% (inactive)
7,CCCN1C(=O)c2[nH]nc(-c3ccccc3)c2C1c1cccc(O)c1 (stereo unspecified),54% (inactive)
8,Cc1ccc(CNC(=O)C2COc3ccccc3C2)cc1 (stereo unspecified),117% (inactive)
9,COc1ccc(-n2c(=O)c3c4c(sc3n(Cc3ccc(F)cc3)c2=O)CCCC4)c(OC)c1,47% (inactive)
10,CCOc1ccccc1CNC(=O)c1ccc2c(c1)nc1n2CCCCC1,87% (inactive)
11,CCOc1ccc(S(=O)(=O)Nc2cccc(-c3ccc(N4CCC(C)CC4)nn3)c2)cc1,86% (inactive)
12,Cn1c(=O)n(C)c2cc(N3CCOCC3)c(NS(=O)(=O)c3ccc(F)cc3)cc21,126% (inactive)
13,CCN(CC)S(=O)(=O)c1ccc2c(c1)N(CC(=O)Nc1cccc(C)c1C)C(=O)C1CCCN21 (stereo unspecified),-2% (active)
14,COc1ccc(C)cc1NS(=O)(=O)c1ccc2oc(=O)c3ncn(C)c3c2c1,77% (inactive)
15,O=C(CCn1ccc2cc(S(=O)(=O)N3CCCC3)ccc21)NCc1cccc(Cl)c1,17% (active)
16,CCc1ccc(NC(=O)c2cnn(-c3ccccc3)c2-n2cccc2)cc1,31% (active)
17,CCN(CC)C(=O)c1sc2c(c1C)c(=O)n(CCc1ccccc1)c(=O)n2Cc1ccc(F)cc1Cl,89% (inactive)
18,CCOC(=O)C1CCCN(C(=O)Cn2ncc3c([nH]c4ccccc43)c2=O)C1 (stereo unspecified),83% (inactive)
19,CC(=O)Nc1c(C)nn(-c2ccccc2)c1N1CCC(C(=O)NCc2ccccc2Cl)CC1,-2% (active)
20,Cn1cc(C(=O)Nc2ccc(C#N)cc2)c2ccccc2c1=O,63% (inactive)
21,COc1cc2c(cc1NC(=O)COc1ccc(Cl)cc1Br)oc1ccccc12,51% (inactive)
22,O=C(COc1cccc(-n2cnnn2)c1)NC1CCCCC1,83% (inactive)

row,SMILES,survival
1,Cc1nc2nc(SCC(=O)NC3CCC(C)CC3)nn2c(C)c1Cc1ccccc1 (stereo unspecified),92% (inactive)
2,CCOC(=O)c1ccc(NC(=O)Cn2cc(C(=O)c3cccs3)c3ccccc32)cc1,62% (inactive)
3,COc1ccccc1N1CCN(C(=O)CSc2nc3ccccc3nc2Cc2ccc(F)cc2)CC1,95% (inactive)
4,COc1ccc(C2=Nn3c(nc4sc(C(=O)Nc5cccc(C)c5)c(C)c4c3=O)SC2)cc1,105% (inactive)
5,COc1cccc(-n2cc(C(=O)OCc3ccc(Cl)cc3)c3ccccc3c2=O)c1,85% (inactive)
6,CC(C)(C)C1CCc2c(sc(NC(=O)c3ccccc3F)c2C(=O)NCc2ccco2)C1 (stereo unspecified),61% (inactive)
7,Cc1ccc(-n2c(-c3cccc(C)c3)nc3c(cnn3-c3ccccc3)c2=O)cc1,19% (active)
8,CCC(Cn1nnc2ccccc2c1=O)NC(=O)Nc1cccc(C)c1C (stereo unspecified),55% (inactive)
9,O=S(=O)(NCCS(=O)(=O)N1CCN(c2ccccc2)CC1)c1ccc(Br)cc1,91% (inactive)
10,CC(=O)N1CCOc2cc(S(=O)(=O)Nc3cc(C(F)(F)F)ccc3Cl)c(C)cc21,94% (inactive)
11,NC(=O)c1ccccc1NC(=O)Cn1nc(Cc2cccnc2)c2ccccc2c1=O,71% (inactive)
12,CCOc1ccc(NC(=O)CSc2nnc(-c3ccc(C)cc3)c(-c3ccc(C)cc3)n2)cc1,115% (inactive)
13,Cc1ccc(/C=C(\C#N)c2nc3ccccc3c(=O)[nH]2)cc1,93% (inactive)
14,O=C(COc1ccc(Cl)cc1Cl)Nc1ccc(C(=O)OC2CCCCC2)cc1,57% (inactive)
15,CCC(=O)N1CCc2cc(Br)cc(S(=O)(=O)CCC(=O)NCc3ccc(F)cc3)c21,80% (inactive)
16,COc1cc(NC(=O)Cn2cnc3sc(C)c(S(=O)(=O)N4CCC(C)CC4)c3c2=O)cc(OC)c1OC,111% (inactive)
17,O=C(Nc1c(C(=O)N2CCN(c3ccccc3F)CC2)oc2ccccc12)c1ccccc1F,75% (inactive)
18,O=C(CN(c1ccc2c(c1)OCCO2)S(=O)(=O)c1ccccc1)NC1CC1,75% (inactive)
19,COC(=O)c1ccc(-n2c(/C=C\c3cccc(Br)c3)nc3ccccc3c2=O)cc1,70% (inactive)
20,Cc1ccccc1S(=O)Cc1ccc(C(=O)N2CCN(c3cccc(C)c3C)CC2)o1 (stereo unspecified),61% (inactive)
21,CCOCCCNC(=O)Cn1ncc2c([nH]c3ccc(C)cc32)c1=O,83% (inactive)
22,O=c1oc2ccccc2c(O)c1CN1CCCCC1,25% (active)

row,SMILES,survival
1,COc1cc(C2c3c(-c4ccccc4O)n[nH]c3C(=O)N2Cc2ccncc2)ccc1O (stereo unspecified),90% (inactive)
2,Cc1cc(C)cc(OCC(=O)N(Cc2ccco2)Cc2ccccc2Cl)c1,73% (inactive)
3,CCCCN(CC)CCNC(=O)Cn1c(=O)c2cccn2c2cccnc21,80% (inactive)
4,CC(=O)N1CCc2cc(Br)cc(S(=O)(=O)NCCc3ccc(Cl)cc3)c21,45% (active)
5,CCN(CC)c1nc(OCC(F)(F)F)nc(N(c2ccccc2)c2ccccc2)n1,76% (inactive)
6,Cc1ccc(-c2cn3ccc(C)cc3n2)cc1,22% (active)
7,Cc1cccc(N2CCN(C(=O)Cn3c(-c4cccs4)cc4ccccc43)CC2)c1C,78% (inactive)
8,CCCCOc1cccc(C(=O)Nc2sc3c(c2C(=O)OCC)CCCC3)c1,53% (inactive)
9,CCOC(=O)c1nc(Nc2ccc(C(=O)OCC(C)C)cc2)c2ccccc2n1,61% (inactive)
10,CCn1cc(CNC(=O)c2cc(-c3ccc(C)c(C)c3)nc3ccccc23)c(C)n1,123% (inactive)
11,COc1ccccc1CNc1nc2ccccc2c2nc(-c3cccc(C)c3)nn12,24% (active)
12,CCCCc1c(C)nc2c(-c3ccc(Cl)cc3)c(C)[nH]n2c1=O,-2% (active)
13,COc1ccc2c(c1)Cc1sc(NC(=O)c3ccccc3C)nc1-2,102% (inactive)
14,COc1ccc(CNC(=O)c2cc3c(s2)-c2ccccc2OC3)cc1,64% (inactive)
15,COc1cccc(NS(=O)(=O)c2ccc3[nH]cc(C(=O)NC(C)c4ccccc4)c(=O)c3c2)c1 (stereo unspecified),37% (active)
16,COc1ccc(OCC(=O)Nc2cc(-c3nc4ccccc4o3)ccc2Cl)cc1,70% (inactive)
17,CCCCCOC(=O)CSc1ncnc2sc3c(c12)CCC(C)C3 (stereo unspecified),-4% (active)
18,CCOc1ccc(NC(=O)NCCN2CCN(c3ccccc3F)CC2)cc1,87% (inactive)
19,CCc1cc(C(=O)Nc2c(C)nn(Cc3ccccc3Cl)c2C)no1,69% (inactive)
20,CCc1cccc(NC(=O)CSc2ncc3c(n2)-c2ccccc2N(Cc2ccccc2C)S3(=O)=O)c1,8% (active)
